# Assay results published in PubChem BioAssay (EPA / NIEHS).
# Inconclusive results are not listed. Active and inactive are the calls of the source. How the source made its calls: active means hit-call score of the fitted dose curve at least 0.9, where 1 is the maximum; inconclusive means response in the unintended direction; inactive means score below 0.9.
# Columns and labels:
# [1] = ACEA_AR_agonist_AUC_viability: ACEA Biosciences xCELLigence Real-Time Cell Analysis on Androgen Receptor Agonism for Viability (AID 2283775)
# Method in brief: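 Viability endpoint from xCELLigence impedance in 22Rv1 prostate cells at 80 h. Eight-point series, 100 uM maximum final.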
# [2] = ACEA_AR_antagonist_AUC_viability: ACEA Biosciences xCELLigence Real-Time Cell Analysis on Androgen Receptor Antagonism for Viability (AID 2283776);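 further: area under impedance growth curve at 80 h after dosing as viability; hits lower the growth signal relative to DMSO meaning cytotoxicity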
# Method in brief: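 22Rv1 human prostate cancer cells were seeded on electrode plates, monitored overnight, then exposed to eight 1:4 dilutions from 100 uM final. Impedance-based growth kinetics at 80 h gave an AUC viability endpoint normalized to DMSO.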
# [3] = ACEA_ER_AUC_viability: ACEA Biosciences xCELLigence Real-Time Cell Analysis on Estrogen Receptor Agonism for Viability (AID 2283782);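 further: hit means loss of impedance signal meaning reduced cell growth or viability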
# Method in brief: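 Continuous-exposure impedance cell analysis uses T-47D cells in charcoal-stripped serum, eight 1:4 dilutions topping at 100 uM final, biological duplicate. Area under the growth curve at 80 h is fitted against DMSO baseline.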
# AR (gene 367) [4] = target: AR (gene 367) (UniProt P10275); assay: ACEA_AR_antagonist_80hr: ACEA Biosciences xCELLigence Real-Time Cell Analysis on Androgen Receptor Antagonism for Proliferation (AID 2283787);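 further: hits lower the impedance growth signal relative to DMSO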
# Sequence of AR (gene 367) (P10275 whole entry, looked up): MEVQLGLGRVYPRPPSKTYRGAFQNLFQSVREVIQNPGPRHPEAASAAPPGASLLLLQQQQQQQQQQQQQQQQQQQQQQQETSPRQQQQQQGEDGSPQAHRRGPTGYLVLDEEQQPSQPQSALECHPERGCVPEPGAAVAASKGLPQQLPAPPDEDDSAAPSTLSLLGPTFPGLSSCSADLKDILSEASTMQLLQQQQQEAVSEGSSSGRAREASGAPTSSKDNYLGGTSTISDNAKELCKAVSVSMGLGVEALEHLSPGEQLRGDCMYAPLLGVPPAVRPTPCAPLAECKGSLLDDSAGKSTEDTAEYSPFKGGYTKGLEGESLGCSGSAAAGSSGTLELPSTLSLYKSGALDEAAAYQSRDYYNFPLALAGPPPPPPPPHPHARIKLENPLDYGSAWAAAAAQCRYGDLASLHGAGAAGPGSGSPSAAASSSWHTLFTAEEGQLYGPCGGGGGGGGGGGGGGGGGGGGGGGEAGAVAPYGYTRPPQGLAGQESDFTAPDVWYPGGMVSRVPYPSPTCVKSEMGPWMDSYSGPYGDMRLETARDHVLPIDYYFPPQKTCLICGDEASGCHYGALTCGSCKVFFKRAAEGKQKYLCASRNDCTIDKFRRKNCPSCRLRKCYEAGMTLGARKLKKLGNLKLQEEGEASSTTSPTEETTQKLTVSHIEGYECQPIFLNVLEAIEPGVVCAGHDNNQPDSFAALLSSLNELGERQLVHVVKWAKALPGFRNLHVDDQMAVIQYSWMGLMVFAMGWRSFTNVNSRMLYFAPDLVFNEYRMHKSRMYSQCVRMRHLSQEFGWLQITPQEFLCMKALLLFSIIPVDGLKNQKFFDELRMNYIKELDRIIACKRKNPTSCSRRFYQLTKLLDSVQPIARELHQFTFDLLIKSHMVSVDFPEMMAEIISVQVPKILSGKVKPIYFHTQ
# Method in brief: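 Using 22Rv1 cells held in assay medium, we dosed compounds (100 uM maximum final, 1:4 serial, eight points, 0.5% DMSO at top) and recorded cell-electrode impedance; the 80 hr timepoint was analyzed against DMSO.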
# AR (gene 367) [5] = target: AR (gene 367) (UniProt P10275); assay: ACEA_AR_agonist_80hr: ACEA Biosciences xCELLigence Real-Time Cell Analysis on Androgen Receptor Agonism for Proliferation (AID 2283783);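 further: hits increase impedance growth signal above DMSO baseline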
# Method in brief: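 Real-time cell-growth kinetics were recorded by electrode impedance in 22Rv1 cells exposed to test chemicals up to 100 uM final; the 80 h timepoint served as the readout, fitted upward relative to DMSO controls, in biological duplicate.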
compound,measurement,setting,value
CCCCCCCCCCCCCC(=O)OCC(O)CO (centres undefined),outcome,[1],inactive
same,outcome,[2],inactive
same,AC50,[3],81.6 µM (active)
same,outcome,AR (gene 367) [4],inactive
O=C(c1ccccc1)C(O)c1ccccc1 (centres undefined),outcome,[2],inactive
same,outcome,[3],inactive
CC(=O)O[C@H]1C[C@@H]2CC[C@@]1(C)C2(C)C,outcome,[2],inactive
same,outcome,[3],inactive
same,outcome,AR (gene 367) [5],inactive
same,outcome,AR (gene 367) [4],inactive
O=CCc1ccccc1,outcome,[1],inactive
same,AC50,[3],78.6 µM (active)
CC(C=O)Cc1ccc(C(C)(C)C)cc1 (centres undefined),outcome,[1],inactive
same,outcome,[2],inactive
same,outcome,AR (gene 367) [4],inactive
CCCCOC(=O)CCCCCCCC(=O)OCCCC,outcome,[1],inactive
same,outcome,[2],inactive
same,outcome,[3],inactive
CC(C)c1ccccc1O,outcome,[2],inactive
same,outcome,[3],inactive
CCCCCCC(C)(C)S,outcome,[1],inactive
same,outcome,[3],inactive
CC1=CC[C@@]23C[C@@H]1C(C)(C)[C@@H]2CC[C@H]3C,AC50,[3],78.5 µM (active)
Nc1ccc2c(O)cc(S(=O)(=O)O)cc2c1,outcome,[3],inactive
COc1ccccc1[N+](=O)[O-],outcome,[3],inactive
CCCCCCCCCC(C)C=O (centres undefined),outcome,[3],inactive
COc1cccc(OC)c1O,outcome,[3],inactive
Nc1ccc(NCCO)c([N+](=O)[O-])c1,outcome,[3],inactive
CCCN(CCC)S(=O)(=O)c1ccc(C(=O)O)cc1,outcome,[3],inactive
CC(=O)NCCO,outcome,[3],inactive
c1ccc(CCc2ccccc2)cc1,outcome,[3],inactive
NC(=S)NNC(N)=S,outcome,[3],inactive
NCC1CCCC(CN)C1 (centres undefined),outcome,[3],inactive
CCc1ccc(O)c(OC)c1,outcome,[3],inactive
C=C(C)C(=O)OCCOCCOCCOC(=O)C(=C)C,outcome,[3],inactive
N#Cc1cscn1,outcome,[3],inactive
COc1ccc(N)c([N+](=O)[O-])c1,outcome,[3],inactive
CC/C=C\CCOC(=O)CC,outcome,[3],inactive
COC(CC(C)CCCC(C)(C)O)OC (centres undefined),outcome,[3],inactive
COC(=O)c1ccc([N+](=O)[O-])cc1,AC50,[3],80.2 µM (active)
CC1(C)C2=CCCC(C)(C)[C@]23CC[C@H]1C3,AC50,[3],78.4 µM (active)
CCN(CC)C(=O)N(CC)CC,outcome,[3],inactive
C=CCCC(=O)/C=C/C1C(C)=CCCC1(C)C (centres undefined),AC50,[3],68.8 µM (active)
CC(C)OCCO,outcome,[3],inactive
CC(=O)OCCCc1ccccc1,outcome,[3],inactive
c1ccc(CN(Cc2ccccc2)Cc2ccccc2)cc1,AC50,[3],89 µM (active)
CCCCN(CCCC)C(=O)N(CCCC)CCCC,AC50,[3],80.4 µM (active)
CCCC[O][Al]([O]CCCC)[O]CCCC,AC50,[3],59.3 µM (active)
CCCC(=O)OCCc1ccccc1,AC50,[3],25.7 µM (active)
CC(C)(C)c1ccc(C(=O)O)cc1,AC50,[3],50 µM (active)
NC1CCCCC1N (centres undefined),AC50,[3],77.1 µM (active)
CC(=O)C1(C)CC2=C(CCCC2(C)C)CC1C (centres undefined),AC50,[3],50 µM (active)
CC/C=C\CC/C=C/CO,AC50,[3],50 µM (active)
COc1ccc(COC(C)=O)cc1,outcome,[3],inactive
CC(C)(CO)[C@@H](O)C(=O)NCCC(=O)O,outcome,[3],inactive
CCCCOCC,outcome,[3],inactive
C=C(CC(=O)O)C(=O)O,outcome,[3],inactive
CCN(CCC#N)c1ccc(N=Nc2ccc([N+](=O)[O-])cc2)cc1,outcome,[3],inactive
C=C(C)C1CC=C(C)C(=O)C1 (centres undefined),AC50,[3],68.2 µM (active)
